Screening results (PubChem BioAssay)
A selection: hits, their analogues and other compounds. The true share with any hit is near 18%.
RORg inh: ROR gamma (mouse) transcription inhibition. 310,000 compounds, 5.4% hits. P51450. AID 2551. Potency, µM (top dose mostly 53.6 µM), without a hit: at the highest dose activity change, negative = inhibition, hits mostly inhibitors. Drosophila S2 Gal4-RORgamma UAS-luciferase reporter, 20 h; further: potency means the concentration at half of the fitted maximal effect; nearly all actives have a fitted effect of over 60% in size
Target sequence (P51450 whole entry, looked up, the tested form may be a part): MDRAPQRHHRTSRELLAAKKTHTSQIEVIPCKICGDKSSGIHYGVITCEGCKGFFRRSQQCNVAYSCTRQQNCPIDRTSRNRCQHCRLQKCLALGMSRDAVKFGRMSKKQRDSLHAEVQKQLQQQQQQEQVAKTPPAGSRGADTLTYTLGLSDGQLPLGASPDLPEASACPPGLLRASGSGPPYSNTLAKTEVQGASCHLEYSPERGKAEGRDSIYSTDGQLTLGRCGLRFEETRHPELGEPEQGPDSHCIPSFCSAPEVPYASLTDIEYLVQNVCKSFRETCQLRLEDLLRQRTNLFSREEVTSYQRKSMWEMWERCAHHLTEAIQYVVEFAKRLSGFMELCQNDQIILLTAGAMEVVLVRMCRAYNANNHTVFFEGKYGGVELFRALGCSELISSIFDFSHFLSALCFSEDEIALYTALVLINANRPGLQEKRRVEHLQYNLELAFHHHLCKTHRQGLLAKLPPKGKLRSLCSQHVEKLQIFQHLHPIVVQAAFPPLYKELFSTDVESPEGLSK
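Compounds are pin-transferred onto Drosophila Schneider cells expressing a copper-inducible Gal4–ROR gamma transactivation domain fusion. After 1 hr, copper sulfate is added to 700 uM final; luciferase is read 20 hr later.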
LDHA inh: inhibitors of human lactate dehydrogenase A. 480,000 compounds, 0.15% hits. activity change, % (values are at about 110 or 230 µM). P00338. purified LDHA, NADH/diaphorase-resazurin fluorescence; active compounds read low; in the data active means activity change below about -30%; inconclusive means mostly about -25% to -30%;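 further: plate controls were DMSO wells for no effect and wells without enzyme for full effect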
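Human LDH5 (2 nM) was incubated with 0.06 mM NADH and 0.2 mM pyruvate for 5 min at room temperature in Tris pH 7.4. Remaining NADH was coupled through diaphorase/resazurin, and resorufin fluorescence was read at 0 and 20 min.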
TDP1 cell CPT: DT40-hTDP1 cell growth loss with CPT; chicken DT40 Tdp1-/-;hTDP1 cells + 20 nM CPT, ATP luminescence, 48 h; Potency, µM (series often up to 46.2 µM), for inactives: top-dose activity change, negative = growth inhibition, hits mostly inhibitors; 420,000 compounds, 12% hits; AID 686979; further: potency means the concentration at half of the fitted maximal effect; nearly all actives have a fitted effect of over 55% in size
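Cell growth measured by CellTiter-Glo luminescence after a minimum 48 h, 37 C compound exposure with 20 nM CPT in Tdp1-knockout DT40 cells stably expressing hTDP1, seeded 400/well; qHTS titration format.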
TDP1 cell noCPT: qHTS for Inhibitors of human tyrosyl-DNA phosphodiesterase 1 (TDP1): qHTS in cells in absence of CPT | DT40 Tdp1-/- hTDP1 cells, no CPT, ATP luminescence, 48 h | AID 686978, 2013 | Potency, µM (top dose mostly 46.2 µM), without a hit: at the highest dose activity change, negative = growth inhibition, usual class: inhibitors | 420,000 compounds, 15% hits; further: potency means the concentration at half of the fitted maximal effect; nearly all actives have a fitted effect of over 55% in size
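Seeded 400 DT40-hTDP1 cells/well (vehicle DMSO, no 20 nM CPT); pinned compounds; ≥48 hr at 37 °C; CellTiter-Glo luminescence as viability measure.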
IL-1B inflam inh: blocks inflammasome-driven IL-1 beta release; THP-1 LPS/ATP IL-1B secretion, AlphaLISA, 16 h; active compounds read low; AID 743279; 360,000 compounds, 4.7% hits; activity change, % at 57.5 µM; in the data active means activity change below about -50%; inconclusive means mostly about -30% to -49%
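Secreted IL-1B measured by AlphaLISA bead assay after 16 h compound exposure of THP-1 cells; compounds (final up to 57.5 uM) added 1 h before LPS (250 ng/mL) and ATP (1.25 mM) stimulation; lower signal means less secretion.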
VP16 counter: counter-screen for ROR gamma inhibitors: Gal4-VP16 reporter. Drosophila S2 Gal4-VP16 UAS-luciferase, luminescence, 20 h. Potency, µM (highest dose often 53.6 µM), without a hit: at the highest dose activity, negative = inhibition, hits mostly inhibitors. 310,000 compounds, 3.5% hits;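 further: Gal4-VP16 expression switched on by copper sulfate through the metallothionein promoter; potency means the concentration at half of the fitted maximal effect; nearly all actives have a fitted effect of over 50% in size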
Starred values were filed as active, the others as inactive; ? = inconclusive; / = not tested or not shown; ! = repeats disagree; [ ] = another dose, or the depositor's remark. Unless noted, the call rests on the fitted dose curve; in most records, active means well fitted curve in the direction sought with a large enough effect; inconclusive means small, poorly fitted or top-dose-only effect, or another doubt; inactive means no such curve, though single readings can be large; an effect the other way counts as inactive or inconclusive. Unless noted, on the % scale 0 is the no-effect control and ±100 the full control effect.

SMILES | RORg inh | LDHA inh | TDP1 cell CPT | TDP1 cell noCPT | IL-1B inflam inh | VP16 counter
O=C(NN=Cc1ccc(N(CCCl)CCCl)cc1Cl)c1cccnc1 | / | -8 | ? | 23µM* | -6 | /
C=C(C)Cn1c(-c2cccc([N+](=O)[O-])c2)n[nH]c1=S | 7.1µM* | -11 | 18% | -8% | 19 | -7%[10 µM]
NC(Cc1ccccc1)c1cc2ccccc2[nH]1 (stereo unspecified) | / | -3 | / | / | / | /
CCOc1ccccc1CNCCc1ccccc1 | / | 10 | / | / | / | /
CC(=O)CC(c1ccccc1)c1c(O)c2cc(O)ccc2oc1=O (stereo unspecified) | -2% | / | / | / | / | -9%
c1ccc2c(c1)c1cc[n+]2CCCCC[n+]2ccc(c3ccccc32)NCCCCCN1 | -31% | / | / | / | / | -12%
CCc1ccc(NC(=O)c2cnc3sc(N4CCCC4)nn3c2=O)cc1 | / | -7 | ? | ? | / | /
CCN(c1cccc(C)c1)S(=O)(=O)c1ccc2c(c1)oc(=O)n2C | -3% | -9 | 3% | ? | 20 | 7%
O=C(CCl)Nc1nccs1 | ? | -3 | 2.6µM* | 5.8µM* | -62* | 13µM*
CCC(=NCc1cc(OC)cc(OC)c1)c1c(O)n(C2CCCCC2)c(=O)[nH]c1=O | 24% | -9 | ? | ? | -12 | ?
CN(Cc1cccc(-c2cccnc2)c1)C(=O)Oc1ccc([N+](=O)[O-])cc1 | / | 0 | 18µM* | ? | -25 | /
[O-][N+](=Nc1ccccc1)c1ccccc1 | 33% | / | ? | ? | / | 13%
O=C1NC(=O)N(c2ccccc2)C(=O)/C1=C/c1coc2ccc(O)cc2c1=O | -10% | 1 | 23µM* | 15µM* | -20 | 2%
CCCCNC(C)Cc1ccccc1 (stereo unspecified) | / | -5 | -2% | -4% | 9 | /
COc1ccc(NC(=O)CN2CC=C(c3ccccc3)CC2)cc1S(=O)(=O)N1CCOCC1 | 4% | -6 | 0% | ? | -13 | -18%
Cc1ccc(/C=C2\C(=O)NC(=S)N(c3ccc(F)cc3)C2=O)o1 | ? | 2 | 7.3µM* | 15µM* | 3 | 0%
COC(C/C=C/C=C/CC/C=C\CC(C)/C=C\C(=C/C(=O)O)CC(=O)O)/C(C)=C\C=C(/C)C(=O)O (stereo unspecified) | / | / | 14%[4.12 µM] | 13%[4.12 µM] | / | /
COc1ccc(N2C(=O)/C(=C/c3cccs3)C(=O)NC2=S)cc1 | 2% | 3 | 5.2µM* | 3.7µM* | 3 | 3%
CCCSc1nc2ccccc2c(=O)n1-c1ccccc1OC | / | -6 | ? | 21µM* | / | /
Cc1cccc2c1=NC(=O)/C(=C/c1c(O)[nH]c(=O)[nH]c1=O)C=2 | 14% | 0 | ? | -29% | 14 | -9%
COC(=O)C1=C(c2ccc(F)cc2OCc2ccccc2)C[C@@H]2CC[C@H]1N2C(=O)N1CCCC1 | / | 2 | 6.5µM* | 5.8µM* | 12 | /
CC(=O)C1C(N2CC2)CC2C3CC=C4CC(O)CCC4(C)C3CCC21C (stereo unspecified) | / | -10 | 1.8µM* | 5.8µM* | -51* | /
C[C@@H](N)[C@@H](O)c1ccccc1 | / | / | -6%[21.1 µM] | -2%[21.1 µM] | / | /
CCc1ccccc1NC(=O)CNC1CCCCC1 | -17% | -6 | 8% | 4% | 18 | -2%
CC(=O)Nc1ccc(S(=O)(=O)N(C)CCOCc2ccccc2)cc1 | -1% | -4 | 23µM* | 18µM* | -13 | -2%
O[C@@H]1CCCN2C[C@@H](O)[C@@H](O)C12 (stereo partly specified) | / | / | -4%[166 µM] | -2%[166 µM] | / | /
CC(C)[C@H](N)C(=O)OCC(CO)OCn1cnc2c(=O)[nH]c(N)nc21 (stereo partly specified) | 2% | / | 13µM* | 11µM* | / | 4%
COc1cc(/C=C/c2nc3ccccc3c(=O)n2-c2ccc(Br)c(C)c2)ccc1O | / | -5 | 21µM* | 16µM* | / | /
